In PubChem BioAssay (NCATS):
Where “and” joins values, the source holds several entries; their conditions need not be identical. Equal values may be shown once. Inconclusive results are not listed. A structure can be active in one record and inactive in another. Calls of active or inactive are those of the source. Unless noted, calls come from the whole dose curve; as a rule, active = well fitted curve in the direction sought with a large enough effect; inconclusive = small, poorly fitted or top-dose-only effect, or another doubt; inactive = no such curve, though single readings can be large; an effect the other way counts as inactive or inconclusive.

How the values were obtained:
[1] = molecular target: Luciferin 4-monooxygenase (Photinus pyralis) (UniProt P08659); experiment: Biochemical firefly luciferase enzyme assay for NPC (AID 624030);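 note: purified P. pyralis luciferase at 10 nM with luciferin and ATP substrate; 0% = DMSO and -100% = full luciferase inhibition by PTC124 control; nearly all actives have a fitted effect of over 70% in size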
How it was run: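 Purified P. pyralis luciferase at 10 nM in 50 mM Tris Acetate (final), luminescence read within 5 minutes of enzyme addition to compounds. Activity normalised to PTC124 versus DMSO; concentration-response curves classed by r2, magnitude and activity.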

[2] = S16 Schwann cell viability assay (CellTiter-Glo assay) (AID 624031); note: nearly all actives have a fitted effect of over 70% in size; note: potency is the fitted concentration of half-maximal effect
How it was run: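 Native S16 rat Schwann cells in DMEM/10% FBS without phenol red were incubated overnight, then exposed to compounds for 24 h at 37 °C/5% CO2. Viability was read as ATP luminescence (CellTiter-Glo), normalized to no-cell wells and DMSO (0%).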

[3] = S16 Schwann cell PMP22 intronic element firefly luciferase assay (AID 624032); note: nearly all actives have a fitted effect of over 30% in size; note: potency is the fitted concentration of half-maximal effect
How it was run: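 Rat S16 Schwann cells stably carrying firefly luciferase driven by a PMP22 intronic element, in 10% FBS, treated 24 h at 37 C. ONE-Glo luminescence normalized to PTC124 control and DMSO (0%); curves classed by r2, magnitude and activity.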

[4] = S16 Schwann cell PMP22 intronic element beta-lactamase assay (AID 624044; calls by dose curve; note: nearly all actives have a fitted effect of over 15% in size; note: potency is the fitted concentration of half-maximal effect;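 for ratio activity, negative = inhibition: 0% = DMSO and -100% = potassium clavulanate positive control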); details: S16 rat Schwann cells, PMP22 element beta-lactamase FRET, 24 h; ratio activity, negative = inhibition: at 38.3 µM (top of the series) unless noted
How it was run: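 Beta-lactamase reporter under a PMP22 intronic regulatory element in stable S16 rat Schwann cells; 24 h compound exposure. 460 nm blue signal normalized between DMSO (0%) and potassium clavulanate, with 535 nm FRET tracking viability; curves classed by r2 and response.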

[5] = qHTS assay for small molecule activators of the p53 signaling pathway (AID 651743; active = well fitted activation curve with a large enough effect in the signal ratio, not every such curve was filed as active; the % refers to the signal ratio; note: % of control where 0% means no effect); details: HCT-116 p53RE-bla, beta-lactamase FRET ratio, 16 h; activation: stronger effect = higher value
How it was run: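 Reporter: beta-lactamase driven by p53 response elements, stably integrated in HCT-116 cells. Cells seeded at 4,000/well, 5 h preincubation, compound (DMSO) 16 h at 37 C; B/G FRET substrate 2 h RT; fluorescence intensity read.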

[6] = qHTS assay for small molecule activators of the nuclear factor-kappa B (NF-kB) signaling pathway (AID 651749; active = well fitted activation curve with a large enough effect in the signal ratio; the % refers to the signal ratio; note: % of control where 0% means no effect); details: NF-kB-bla ME-180 cells, beta-lactamase FRET ratio, 16 h; stronger effect = higher value
How it was run: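 NF-kB-bla ME-180 cells, 2,000/well; 23 nL compound or DMSO pinned; 16 hr, 37C/5% CO2; beta-lactamase FRET read-out.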

[7] = qHTS assay for small molecule disruptors of the mitochondrial membrane potential - 1 hr assay (AID 651754; calls by dose curve; note: % is set by controls: 0 for no effect and ±100 for the full control effect; nearly all actives have a fitted effect of over 35% in size)
How it was run: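 In this qHTS format, a 1 hr compound treatment of HepG2 cells precedes Mito-MPS staining, and membrane potential is judged from aggregate (red) against monomer (green) fluorescence intensity.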

[8] = qHTS assay for small molecule disruptors of the mitochondrial membrane potential - 5 hr assay (AID 651755; calls by dose curve; note: % is set by controls: 0 for no effect and ±100 for the full control effect; nearly all actives have a fitted effect of over 40% in size)
How it was run: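 Read-out: ratiometric Mito-MPS fluorescence, green monomer (ex 490/em 535) vs red mitochondrial aggregate (ex 540/em 590). HepG2 cells treated 5 hr at 37C before 30 min dye loading.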

[9] = molecular target: Tumor necrosis factor (Homo sapiens) (UniProt P01375); experiment: qHTS assay to identify small molecules that stimulate Tumor Necrosis Factor-alpha (TNF-alpha) secretion (AID 651757; active = well fitted curve in the direction sought with a large enough effect in the signal ratio; the % refers to the signal ratio; note: 0% is about no effect)
How it was run: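 Using 3000 THP-1 cells per well, compounds and controls were applied for 17 hrs at 37 C. Detection followed with two labeled anti-TNF-alpha antibodies (cryptate donor, XL665 acceptor) for 3 hr at room temperature, measured by TR-FRET.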

[10] = qHTS assay for environmental chemicals that activate the Aryl hydrocarbon Receptor (AhR) signaling pathway (AID 651777); details: 1A2-DRE human hepatoma cells, luciferase, 24 h; activation: stronger effect = higher value; note: % of control where 0% means no effect; nearly all actives have a fitted effect of over 15% in size
How it was run: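 Human hepatoma 1A2-DRE cells, stably carrying a dioxin response element and CYP1A2 promoter driving luciferase, were exposed to compounds for 24 hr at 37 C and 5% CO2. Luciferase signal was then read after 30 min One-Glo at room temperature.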

[11] = molecular target: Peroxisome proliferator-activated receptor alpha (Homo sapiens) (UniProt Q07869); experiment: qHTS assay for small molecule agonists of the peroxisome proliferator-activated receptor alpha (PPARalpha) signaling pathway (AID 651778); details: PathHunter PPARalpha complementation, chemiluminescence, 6 h; stronger effect = higher value; note: % of control where 0% means no effect
How it was run: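 Enzyme-fragment complementation assay in which ligand-bound PPARalpha translocates and forms an active enzyme that generates chemiluminescence. Cells were plated overnight, exposed to compound for 6 hr at 37 C, and then given detection reagent for 60 min at room temperature.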

[12] = molecular target: Nuclear receptor ROR-gamma (Homo sapiens) (UniProt P51449); experiment: qHTS assay for small molecule antagonists of the retinoid-related orphan receptor gamma (ROR-gamma) signaling pathway (AID 651802);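 note: CHO cells with doxycycline-induced ROR-gamma expression; luciferase reporter luminescence driven by ROR response element; % is set by controls: 0 for no effect and ±100 for the full control effect; nearly all actives have a fitted effect of over 60% in size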
How it was run: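 Doxycycline-induced reporter activity in engineered CHO cells (TET-inducible ROR, RORE-LUC) was measured by luminescence after 16hr compound exposure at 37C.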

[13] = qHTS assay for small molecule agonists of the antioxidant response element (ARE) signaling pathway (AID 651741; active = well fitted activation curve with a large enough effect in the signal ratio; the % refers to the signal ratio; note: potency is the fitted concentration of half-maximal effect; for activation: % of control where 0% means no effect)
How it was run: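 HepG2 ARE-bla reporter cells, 2,000/well; 5 h settle at 37 C/5% CO2; compound pin transfer (23 nL, DMSO); 16 h at 37 C; LiveBLAzer B/G FRET substrate, 2 h RT; fluorescence intensity read.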

Chain of Tumor necrosis factor (Homo sapiens) (P01375 whole entry, looked up): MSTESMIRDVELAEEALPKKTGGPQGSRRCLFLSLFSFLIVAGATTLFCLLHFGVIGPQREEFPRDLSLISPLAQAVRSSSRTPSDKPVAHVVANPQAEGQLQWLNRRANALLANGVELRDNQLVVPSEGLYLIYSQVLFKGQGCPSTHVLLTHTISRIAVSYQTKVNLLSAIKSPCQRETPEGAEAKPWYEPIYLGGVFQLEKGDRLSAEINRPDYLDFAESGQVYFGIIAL
Chain of Peroxisome proliferator-activated receptor alpha (Homo sapiens) (Q07869 whole entry, looked up, the tested form may be a part): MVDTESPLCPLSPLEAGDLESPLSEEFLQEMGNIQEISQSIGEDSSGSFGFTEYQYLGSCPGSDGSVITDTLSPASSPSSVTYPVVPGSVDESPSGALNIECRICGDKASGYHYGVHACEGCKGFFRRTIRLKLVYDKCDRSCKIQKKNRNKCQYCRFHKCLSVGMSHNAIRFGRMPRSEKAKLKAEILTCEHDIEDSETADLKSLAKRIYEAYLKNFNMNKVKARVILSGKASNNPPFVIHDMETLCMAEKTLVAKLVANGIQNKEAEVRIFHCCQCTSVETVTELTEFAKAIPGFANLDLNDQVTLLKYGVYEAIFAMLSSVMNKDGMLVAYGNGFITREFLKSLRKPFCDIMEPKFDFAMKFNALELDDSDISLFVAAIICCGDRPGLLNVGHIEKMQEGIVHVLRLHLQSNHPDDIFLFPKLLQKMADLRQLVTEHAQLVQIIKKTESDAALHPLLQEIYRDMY
Chain of Luciferin 4-monooxygenase (Photinus pyralis) (P08659 whole entry, looked up): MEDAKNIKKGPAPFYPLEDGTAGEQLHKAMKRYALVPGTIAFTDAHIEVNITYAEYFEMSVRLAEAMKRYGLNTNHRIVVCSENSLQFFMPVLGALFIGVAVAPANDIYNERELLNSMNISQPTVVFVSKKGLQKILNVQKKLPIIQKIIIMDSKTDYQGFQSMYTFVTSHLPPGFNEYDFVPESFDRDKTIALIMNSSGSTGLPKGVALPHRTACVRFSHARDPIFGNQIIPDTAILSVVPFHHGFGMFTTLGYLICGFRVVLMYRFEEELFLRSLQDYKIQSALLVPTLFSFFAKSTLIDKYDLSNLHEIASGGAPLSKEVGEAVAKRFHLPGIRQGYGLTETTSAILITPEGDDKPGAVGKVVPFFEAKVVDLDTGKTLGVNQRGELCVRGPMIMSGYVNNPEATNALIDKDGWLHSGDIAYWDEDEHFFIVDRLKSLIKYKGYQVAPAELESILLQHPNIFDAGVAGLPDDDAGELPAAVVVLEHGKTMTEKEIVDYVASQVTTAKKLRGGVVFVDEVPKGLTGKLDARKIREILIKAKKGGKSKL
Chain of Nuclear receptor ROR-gamma (Homo sapiens) (P51449 whole entry, looked up): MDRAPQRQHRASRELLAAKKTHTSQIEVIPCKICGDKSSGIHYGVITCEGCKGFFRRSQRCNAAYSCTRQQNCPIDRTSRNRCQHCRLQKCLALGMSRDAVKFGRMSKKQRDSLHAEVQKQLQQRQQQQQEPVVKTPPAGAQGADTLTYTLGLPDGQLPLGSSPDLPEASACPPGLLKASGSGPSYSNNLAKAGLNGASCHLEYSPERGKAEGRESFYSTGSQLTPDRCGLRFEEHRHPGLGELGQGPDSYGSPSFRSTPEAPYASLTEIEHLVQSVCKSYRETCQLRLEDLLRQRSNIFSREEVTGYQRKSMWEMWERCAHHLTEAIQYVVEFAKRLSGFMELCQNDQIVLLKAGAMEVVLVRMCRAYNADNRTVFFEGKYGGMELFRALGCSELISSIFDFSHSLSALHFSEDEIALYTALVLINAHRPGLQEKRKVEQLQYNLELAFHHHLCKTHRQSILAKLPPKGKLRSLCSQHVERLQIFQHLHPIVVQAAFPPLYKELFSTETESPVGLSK

NCCN
inactive: Potency [1] | Potency [2] | Potency [3] | ratio activity, negative = inhibition [4] -0.354% | activation [5] 3.88% | activation [6] -0.458% | Potency [7] | Potency [8] | Potency [9] | activation [10] -1.15% | max response [11] -6.55% | Potency [12]

C=C(C)C1CC=C(C)CC1 (configuration not stated)
inactive and 1.12 mM (active): Potency [13]
inactive: Potency [1] | Potency [3] | ratio activity, negative = inhibition [4] -0.885% | activation [5] -4.46% | activation [6] -0.265% and 0.532% | activation [10] -2.32% and -0.122% | max response [11] -1.15% and 0.153%

CCc1ncnc2cc(OC)c(OC)cc12
inactive: Potency [1] | Potency [3] | ratio activity, negative = inhibition [4] -3.22%

C=CC[N+]1([C@H]2C[C@H]3[C@@H]4CC[C@H]5C[C@H](O)[C@@H](N6CCOCC6)C[C@]5(C)[C@H]4CC[C@]3(C)[C@H]2OC(C)=O)CCCC1
inactive: Potency [1] | Potency [2] | ratio activity, negative = inhibition [4] -0.444%

O=C(OC1C[C@@H]2CC3C[C@H](C1)N2CC3=O)c1c[nH]c2ccccc12 (some centres not stated)
inactive: Potency [1] | Potency [2] | Potency [3] | ratio activity, negative = inhibition [4] -0.0634%

C[Si](C)(C)O[Si](C)(C)C
inactive: Potency [1] | Potency [2] | Potency [3] | ratio activity, negative = inhibition [4] -0.118% | Potency [13] | activation [5] -3.5% | activation [6] -1.12% | activation [10] 1.01% | max response [11] -0.124%

[O-][N+](=Nc1ccccc1)c1ccccc1
inactive: Potency [2] | ratio activity, negative = inhibition [4] 3.38% | activation [5] 1.25% | activation [6] 0.0708% | Potency [7] | Potency [8] | Potency [9] | max response [11] 10.8%

C=CCN1CCCC1CNC(=O)c1cc(S(N)(=O)=O)cc(OC)c1OC (configuration not stated)
inactive: Potency [1] | Potency [2] | Potency [3] | ratio activity, negative = inhibition [4] 1.62%

OCl
inactive: Potency [1] | Potency [2] | Potency [3] | Potency [13] | activation [5] -2.68% | activation [6] -0.921% | Potency [7] | Potency [8] | Potency [9] | activation [10] 0.267% | max response [11] -2.41% | Potency [12]

C=Cc1ccc(S(=O)(=O)O)cc1
inactive: Potency [1] | Potency [2] | Potency [3] | ratio activity, negative = inhibition [4] -7.16%

CCN(CC)CCC(=O)N1c2ccccc2Sc2ccc(C(F)(F)F)cc21
inactive: Potency [1] | Potency [2] | ratio activity, negative = inhibition [4] -1.58%
active: Potency [3] 14.4 µM

Cc1nc(NS(=O)(=O)c2ccc(N)cc2)nc(C)c1Br
inactive: Potency [1] | Potency [3] | ratio activity, negative = inhibition [4] 0.0634%

C[C@]12CC[C@@H]3c4ccc(OC(=O)c5ccccc5)cc4CC[C@H]3[C@@H]1CC[C@@H]2O
inactive: Potency [1]
active: Potency [3] 3.61 µM

CN(C)CCOc1ccc(/C(=C(/CCCl)c2ccccc2)c2ccccc2)cc1
inactive: Potency [1] | ratio activity, negative = inhibition [4] -1.5%

O=C1[O][Bi][O]c2ccccc21
inactive: Potency [1] | Potency [2] | Potency [3] | ratio activity, negative = inhibition [4] 0.885%

CCC(C)[C@@H](N)C(=O)O (some centres not stated)
inactive: Potency [1] | Potency [2] | Potency [3] | ratio activity, negative = inhibition [4] 8.55%

CCCCCCCCCCCCCCCCOCCOCCOCCOCCOCCOCCOCCOCCOCCOCCOCCOCCOCCOCCOCCOCCOCCOCCOCCOCCO
active: Potency [2] 28.7 µM | Potency [3] 22.8 µM | Potency [4] 19.9 µM
inactive: Potency [1]

CCOC(=O)C1=C(COCCN)NC(C)=C(C(=O)OC)C1c1ccccc1Cl (configuration not stated)
inactive: Potency [1] | Potency [3] | ratio activity, negative = inhibition [4] -3.48%

CC(CNC(=O)c1cccnc1)NC(=O)c1cccnc1 (configuration not stated)
inactive: Potency [1] | Potency [2] | Potency [3] | ratio activity, negative = inhibition [4] 0%

CC(C)(CO)[C@@H](O)C(=O)NCCC(=O)NCCSSCCNC(=O)CCNC(=O)[C@H](O)C(C)(C)CO
inactive: Potency [1] | Potency [2] | Potency [3] | ratio activity, negative = inhibition [4] 2.37%

CCOC(=O)c1cc(-c2ccccc2)nc2ccc(C)cc12
inactive: Potency [1] | Potency [2] | ratio activity, negative = inhibition [4] 4.28%

S=C1SCN(Cc2ccccc2)CN1Cc1ccccc1
inactive: Potency [1] | ratio activity, negative = inhibition [4] -11.2%
active: Potency [3] 14.4 µM

NCC[C@H](O)C(=O)N[C@@H]1C[C@H](N)[C@@H](O[C@H]2O[C@H](CN)[C@@H](O)[C@H](O)[C@H]2O)[C@H](O)[C@H]1O[C@H]1O[C@H](CO)[C@@H](O)[C@H](N)[C@H]1O
inactive: Potency [1] | Potency [2] | ratio activity, negative = inhibition [4] -4.63%

CN(C)CCC=C1c2ccccc2C(C)(C)c2ccccc21
inactive: Potency [1] | Potency [3] | ratio activity, negative = inhibition [4] -0.444%

CCSc1ccc2c(c1)N(CCCN1CCN(C)CC1)c1ccccc1S2
inactive: Potency [1] | Potency [2] | Potency [3] | ratio activity, negative = inhibition [4] 0.419% [at 17.1 µM]
